From PubChem BioAssay
Active and inactive are the calls of the source.

Tests used:
[1] = target: Albumin (Bos taurus) (UniProt P02769); test: compounds binding labelled BSA control protein – biochemical, small-molecule microarray, Alexa647 label, 635/667 nm fluorescence, artefact control for SMM control protein annotation, profiling panel (AID 1118); settings: BSA-A647 binding, fluorescence 635 nm, higher = more signal;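 note: score merges 667 nm emission intensity and signal-to-noise per printed compound spot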
[2] = probe aXIP binding to arrayed compounds – biochemical, NeuroSMM set, 635/667 nm fluorescence, primary screen (AID 1119); settings: small-molecule microarray, higher = more signal, called active from +8 up or from −8 down;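 note: probe is the protein aXip251-270 applied at 1 µg/mL to compound-printed slides; binding of probe to printed compounds measured as 667 nm fluorescence plus signal to noise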
[3] = probe aNOTCH3 binding on compound microarray – biochemical, small-molecule microarray, 635/667 nm fluorescence, primary screen (AID 1120); settings: higher = more signal;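 note: probe is a biotin-tagged antibody raised against NOTCH3 rather than NOTCH3 protein; score merges spot fluorescence near 667 nm with spot signal to noise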
[4] = probe aNOTCH2 binding on compound microarray – biochemical, small-molecule microarray, 635/667 nm fluorescence, primary screen (AID 1121); settings: higher = more signal;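 note: score merges feature fluorescence read at 667 nm with its signal to noise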
[5] = target: Carbonic anhydrase 2 (Homo sapiens) (UniProt P00918); test: compounds binding carbonic anhydrase 2 – biochemical, small-molecule microarray, Alexa647-labelled CAII, profiling panel (AID 1122); settings: CAII-A647 binding fluorescence, higher = more signal
[6] = COS7 lysate on small-molecule microarray, probe aHis, 635 nm (AID 1123); settings: COS7 cell lysate, fluorescence, higher = more signal;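 note: z-score combines 667nm fluorescence intensity with signal-to-noise per printed compound spot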
[7] = probe aLAP1 signal on lysate-treated microarray – cell lysate, small-molecule microarray, COS7 lysate, primary screen (AID 1124); settings: probe aLAP1, fluorescence, higher = more signal;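 note: lysate comes from COS7 cells expressing LAP1 and is applied at 0.3 µg/mL; score merges spot fluorescence near 667 nm with signal-to-noise over triplicate slides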
[8] = system: Sam68 (KHDRBS1); test: compounds binding KHDRBS1 protein – biochemical, small-molecule microarray, 635 nm fluorescence, primary screen (AID 1125); settings: higher = more signal;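 note: score merges 667 nm channel intensity with signal to noise over triplicate slides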
[9] = system: Chordin-like protein 2 (CHRDL2); test: compounds binding chordin-like 2 – biochemical, small-molecule microarray, 635 nm fluorescence, primary screen (AID 1126); settings: fluorescence 635 nm, higher = more signal;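 note: printed compound slides probed with Chrdl2 protein at 4 µg/mL for 1 h at 4 C; score merges 667 nm emission intensity with signal to noise over three replicate slides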
[10] = target: Concanavalin-A (Canavalia ensiformis) (UniProt P02866); test: compounds binding concanavalin A lectin – biochemical, small-molecule microarray, Alexa647 label, 635 nm, artefact control for SMM control protein annotation, primary screen (AID 1127); settings: ConA-A647 binding fluorescence, higher = more signal;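 note: z combines 667 nm emission intensity with signal-to-noise across three replicate slides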
Concanavalin-A (Canavalia ensiformis), sequence (P02866 whole entry, looked up): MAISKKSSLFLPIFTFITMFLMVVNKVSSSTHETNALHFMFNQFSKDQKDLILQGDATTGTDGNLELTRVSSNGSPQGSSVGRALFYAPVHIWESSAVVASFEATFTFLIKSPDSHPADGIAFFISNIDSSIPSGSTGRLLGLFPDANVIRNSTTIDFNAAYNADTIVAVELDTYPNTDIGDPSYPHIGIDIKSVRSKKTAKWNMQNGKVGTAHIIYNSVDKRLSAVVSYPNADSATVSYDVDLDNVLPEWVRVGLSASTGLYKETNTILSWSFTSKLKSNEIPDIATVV

Albumin (Bos taurus), sequence (P02769 whole entry, looked up): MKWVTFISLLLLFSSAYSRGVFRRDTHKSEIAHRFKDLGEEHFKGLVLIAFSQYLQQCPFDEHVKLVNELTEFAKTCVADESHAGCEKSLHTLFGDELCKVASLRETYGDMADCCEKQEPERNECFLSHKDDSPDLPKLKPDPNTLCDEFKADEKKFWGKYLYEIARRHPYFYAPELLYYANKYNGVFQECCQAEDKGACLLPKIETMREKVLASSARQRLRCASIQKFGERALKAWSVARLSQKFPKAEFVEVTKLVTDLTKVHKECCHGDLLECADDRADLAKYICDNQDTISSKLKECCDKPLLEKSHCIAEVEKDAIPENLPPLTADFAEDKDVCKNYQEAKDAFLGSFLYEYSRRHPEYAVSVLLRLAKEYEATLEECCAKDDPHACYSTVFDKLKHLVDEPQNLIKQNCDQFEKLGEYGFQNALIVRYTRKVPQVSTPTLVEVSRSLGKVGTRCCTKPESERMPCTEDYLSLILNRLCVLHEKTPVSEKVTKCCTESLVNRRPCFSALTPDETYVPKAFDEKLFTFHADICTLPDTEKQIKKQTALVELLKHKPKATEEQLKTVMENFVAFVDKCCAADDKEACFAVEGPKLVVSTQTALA

Row | Structure (SMILES) | composite z-score [1] | composite Z-score [2] | composite z-score [3] | composite z-score [4] | composite z-score [5] | composite z-score [6] | composite z-score [7] | composite z-score [8] | composite z-score [9] | composite z-score [10]
1 | CC(C)C(=C=CC[C@@H](O)c1ccccc1OCCO)C[C@@H](O)c1ccccn1 | 0.0682 | -0.776 (inactive) | -0.0847 | -0.111 | 0.738 | 0.287 | -0.0744 | 0.95 | -0.0374 | 0.451
2 | CCCCC=C[C@@H](NC(=O)c1ccco1)c1ccccc1 | 0.844 | -0.474 (inactive) | -0.0947 | -0.0419 | -0.406 | 0.0455 | -0.358 | -0.708 | -0.134 | 1.01
3 | O=C1C2C=CC(C(O)c3ccc(-c4ccccc4)s3)N(n3cnnc3)C2C(=O)N1Cc1ccccc1 (stereo not given) | -0.314 | -0.34 (inactive) | 0.0519 | -0.0467 | 0.465 | 0.942 | 0.253 | 0.145 | -0.42 | 0.615
4 | COCC(=C=CC[C@H](O)c1ccc(OCCO)cc1)C[C@H](O)c1cc(Cl)cc(Cl)c1O | -0.679 | -0.566 (inactive) | 0.114 | -0.122 | 0.718 | -1.65 | 0.359 | 1.17 | 0.923 | 0.661
5 | COC(=O)[C@@]1(Cc2ccc(OC)cc2)[C@H]2c3cc(C(=O)N(C)C)n(Cc4c(OC)[nH]cc(C)c4=O)c3C[C@H]2CN1C(=O)c1ccccc1 | 0.589 | 0.0562 (inactive) | 1.04 | 0.107 | 0.881 | 1.57 | -0.155 | -0.0964 | -0.218 | -0.172
6 | Cc1cc(C)c(C(O)C2C=CC3C(=O)N(C)C(=O)C3N2Nc2ccccc2)c(C)c1 (stereo not given) | 0.72 | 2.43 (inactive) | 1.35 | 0.818 | 0.784 | 1.2 | 0.781 | 0.485 | 0.452 | 0.143
7 | C=CCNC(=O)[C@@H]1[C@H]2C(=O)O[C@H](c3ccccc3)[C@H](c3ccccc3)N2[C@H](c2ccc(O)cc2)[C@@]12C(=O)N(C(=O)OCCOC)c1ccccc12 | 0.752 | -0.155 (inactive) | -0.0716 | -0.143 | 0.519 | 2.23 | 0.334 | 1.28 | -0.49 | -0.18
8 | CCCNC(=O)[C@@]1(c2ccc([N+](=O)[O-])cc2)CC(=O)N(CC23CC4CC(CC(C4)C2)C3)[C@@H]1c1ccc(CO)cc1 | -0.161 | -0.639 (inactive) | -0.255 | -0.168 | 0.716 | 1.08 | 1.88 | 0.591 | -0.0438 | 0.531
9 | NCCCCCNC(=O)[C@H]1C[C@H]2C(=O)NCC(=O)N2[C@H]1c1cccc(OCCO)c1 | 0.0356 | 0.131 (inactive) | 0.204 | -0.136 | 0.429 | 1.12 | 0.391 | 1.32 | 0.636 | 1.16
10 | COCCOC(=O)N1C(=O)[C@@]2(c3ccccc31)[C@H](C(=O)NC[C@H](O)c1ccccc1)[C@H]1C(=O)O[C@H](c3ccccc3)[C@H](c3ccccc3)N1[C@@H]2c1ccc(OCCO)cc1 | 0.605 | -0.404 (inactive) | 0.267 | -0.0959 | 0.492 | 1.53 | -0.0994 | 1.3 | 1.22 | 1.12
11 | C=CCC(OC(C)=O)[C@@H]1[C@@H](N(Cc2ccc(-c3ccccc3)cc2)C(=O)Cc2ccc(OC)cc2)c2cc(OCCCO)ccc2N1C(=O)c1ccc2ccccc2n1 (stereo not given in full) | 0.0184 | 0.245 (inactive) | 0.0522 | -0.182 | 0.195 | 0.514 | 0.123 | -0.959 | 0.0504 | 0.177
12 | [N-]=[N+]=Nc1ccccc1[C@@H]1OC(c2ccc(OCCCO)cc2)=N[C@]1(CCS(=O)(=O)c1ccccc1)C(=O)N1CCOCC1 | 0.815 | 0.167 (inactive) | 0.287 | 0.0263 | 0.618 | 2.89 | 0.483 | 1.29 | -0.535 | 1.1
13 | O=C1c2ccccc2[C@@]2(Cc3ccccc3N(Cc3ccccc3)C2=O)[C@H](c2ccc(CO)cc2)N1C1CCCCC1 | -0.841 | 0.0066 (inactive) | -0.141 | -0.14 | 0.416 | 1.03 | 0.432 | 0.689 | 0.685 | 1.01
14 | C[C@]1(C(=O)NCc2ccccc2)c2ccccc2C(=O)N(Cc2cc(F)cc(C(F)(F)F)c2)[C@H]1c1ccc(CO)cc1 | -0.35 | -0.146 (inactive) | -0.177 | -0.0971 | 0.699 | 0.157 | 0.325 | -0.763 | -0.786 | -0.871
15 | C=C(COC)C(=O)CC[C@@H](OC(=O)c1cccnc1)c1ccc(CO)o1 | 0.158 | 0.509 (inactive) | -0.0362 | -0.157 | 0.481 | 0.387 | 0.823 | 0.532 | 0.739 | 0.341
16 | COc1ccc([Si](C)(C)[C@@H]2[C@@H](CC(=O)N3CCC[C@H]3CO)O[C@]3(C(=O)N(C)c4c(Br)cc(C)cc43)[C@H]2C)cc1 | 0.588 | 0.306 (inactive) | 0.0674 | -0.175 | 0.292 | 1.15 | 0.461 | 1.3 | 0.872 | 1.07
17 | O=C1O[C@@H](c2ccccc2)[C@@H](c2ccccc2)N2[C@@H](c3ccccc3OCCO)[C@]3(C(=O)Nc4ccc(C#CC5(O)CCCCCC5)cc43)[C@@H](C(=O)Nc3nc4ccccc4s3)[C@H]12 | 0.663 | -0.0544 (inactive) | 0.283 | -0.0904 | 0.453 | 1 | 0.246 | 1.02 | 0.784 | 0.723
18 | CCOC(=O)C[C@H]1[C@H](OC(=O)Cc2ccc3c(c2)OCO3)[C@@H](NC(=O)c2ccc(-c3ccccc3)cc2)c2cc(OCCCO)ccc2N1C(=O)c1ccccc1 | 0.731 | 0.133 (inactive) | 0.0316 | -0.0649 | 0.364 | 0.341 | -0.202 | 0.792 | 0.379 | 0.645
19 | CC(C)CNC(=O)[C@@]1(c2ccc([N+](=O)[O-])cc2)CC(=O)N(CC23CC4CC(CC(C4)C2)C3)[C@@H]1c1ccc(CO)cc1 | 0.152 | 0.0585 (inactive) | 0.157 | 0.014 | 0.523 | 1.42 | 1.15 | 1.04 | 0.201 | 0.73
20 | COC(=O)c1ccc(C(O)C2C=CC3C(=O)N(C)C(=O)C3N2NC(=O)OC(C)(C)C)o1 (stereo not given) | 0.538 | 1.02 (inactive) | 0.178 | 0.135 | 0.436 | 0.489 | 0.734 | 0.94 | -0.0987 | 0.494
21 | O=C1O[C@@H](c2ccccc2)[C@@H](c2ccccc2)N2[C@@H](c3ccc(O)cc3)[C@]3(C(=O)Nc4ccc(C#CC5=CCCCC5)cc43)[C@@H](C(=O)O)[C@H]12 | 0.885 | 0.341 (inactive) | 0.139 | 0.0685 | 0.715 | 1.86 | 0.788 | 1.32 | -0.194 | 0.9
22 | CC(=O)Nc1cc(Br)ccc1C(=O)O | 0.782 | -0.705 (inactive) | -0.0142 | -0.0502 | 0.363 | 0.385 | -0.0197 | 0.402 | -0.421 | 0.984
